A549 viability = counter-screen for Nrf2 inhibitors: cytotoxicity in A549 cells; 390,000 compounds, 0.16% hits; AID 504648; A549 ARE-Fluc cells, CellTiter-Fluor viability, 18-24 h; Potency, µM (titrated, usually from 46 µM), hits mostly inhibitors
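Cytotoxicity counterscreen: CellTiter-Fluor fluorescence was measured in A549 ARE_Fluc cells after 18-24 h of compound exposure in a concentration series. The subsequent BugLite luminescent read reports ARE-luciferase activity.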
Nrf2 ARE act = activates Nrf2 signaling; AREc32 ARE-luciferase reporter (MCF7-derived line), luminescence, 24 h; Potency, µM (titrated, usually from 46.1 µM), actives largely listed as activators; 410,000 compounds, 0.31% hits; AID 624171; further: nearly all actives have a fitted effect of over 65% in size
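Quantitative high-throughput format: AREc32 reporter cells, 1000 per well, received compound by pin transfer and were incubated 24 hr at 37 deg C, 5% CO2, before Steady-Glo luminescence detection.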
ELG1 repair inh = inhibitors of ELG1-dependent DNA repair in HEK293T cells; Potency, µM (series often up to 46.1 µM), hits mostly inhibitors; HEK293T ELG1-luciferase reporter, luminescence, 16 h; DNA damage induced by 5-fluorouridine; 330,000 compounds, 2.3% hits; further: nearly all actives have a fitted effect of over 55% in size
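HEK293T cells expressing luciferase-tagged ELG1 (2,000/well) received 5-Fluorouridine plus compound or DMSO for 16 hr at 37 °C. Luciferase was read by ONE-Glo luminescence after 30 min at room temperature.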
Nrf2 block = Nrf2 pathway inhibition. Potency, µM (titrated, usually from 46 µM), hits mostly inhibitors. A549 ARE-Fluc reporter, luciferase luminescence, 18-24 h. 360,000 compounds, 2.1% hits; further: nearly all actives have a fitted effect of over 60% in size
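Concentration-response testing used A549 ARE_Fluc cells at 5000 cells/well. Following an 18-24 h compound incubation, viability was read by fluorescence (Ex 405/Em 525) and luciferase output by luminescence.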
mIDH1 inhibitor = human IDH1 R132H inhibition. Potency, µM (top dose mostly 76.6 µM), usual class: inhibitors. IDH1-R132H enzyme, NADPH consumption, diaphorase/resazurin fluorescence. 390,000 compounds, 0.093% hits; further: nearly all actives have a fitted effect of over 65% in size
Target sequence (O75874 whole entry R132H, stated change not applied): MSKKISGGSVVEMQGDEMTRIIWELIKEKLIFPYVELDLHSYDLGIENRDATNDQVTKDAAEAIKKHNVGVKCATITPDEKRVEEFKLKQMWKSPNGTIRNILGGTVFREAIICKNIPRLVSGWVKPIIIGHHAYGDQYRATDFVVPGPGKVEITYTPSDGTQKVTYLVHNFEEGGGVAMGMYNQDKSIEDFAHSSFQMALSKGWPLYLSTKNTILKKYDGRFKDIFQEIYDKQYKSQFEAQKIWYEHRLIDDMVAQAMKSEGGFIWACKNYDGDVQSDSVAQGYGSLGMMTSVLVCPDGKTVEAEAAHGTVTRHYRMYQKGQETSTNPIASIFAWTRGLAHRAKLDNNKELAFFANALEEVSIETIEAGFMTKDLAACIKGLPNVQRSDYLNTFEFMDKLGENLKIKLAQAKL
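IDH1-R132H (0.5 ug/mL) preincubated 30 min with compound, then NADPH (0.016 mM) and alpha-KG (2 mM) added; 80 min at RT, pH 7.5. Remaining NADPH coupled via diaphorase/resazurin to fluorescence (540/590 nm); concentration-response curves normalized to no-enzyme control.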
Numbers stand for hits; [ ] = dose if it differs, or a comment. Hits are enriched below; roughly 3.8% of the tested compounds scored in any of these assays. The call rests on the fitted dose curve; in most records, active means well fitted curve in the direction sought with a large enough effect; inconclusive means small, poorly fitted or top-dose-only effect, or another doubt; inactive means no such curve, though single readings can be large; an effect the other way counts as inactive or inconclusive.

What do the screens show for `COC(=O)C1C(=O)C=C(Nc2ccc(F)cc2F)CC1c1ccccc1` (stereo unspecified)?
A549 viability: inactive; Nrf2 ARE act: inactive; ELG1 repair inh: inconclusive; Nrf2 block: inconclusive; mIDH1 inhibitor: inactive

What do the screens show for `COC[C@H]1OC(=O)c2coc3c2[C@@]1(C)C1=C(C3=O)[C@@H]2CCC(=O)[C@@]2(C)C[C@H]1OC(C)=O`?
A549 viability: 16µM; Nrf2 ARE act: inconclusive; Nrf2 block: 3.7µM; mIDH1 inhibitor: inactive

Results for CCOC(=O)c1c(C)[nH]c(C)c1S(=O)(=O)NCC(=O)N1CCN(c2cc(Cl)ccc2C)CC1 ?
A549 viability: inactive; Nrf2 ARE act: inactive; Nrf2 block: inconclusive; mIDH1 inhibitor: inactive

Results for COc1ccc(C2=C(C(C)=O)Sc3nnc(-c4ccc(C)cc4)n3N2C(C)=O)cc1OC ?
A549 viability: inactive; Nrf2 ARE act: inactive; mIDH1 inhibitor: inconclusive

What do the screens show for `COc1cc([C@@H]2c3cc4c(c(O)c3C[C@H]3COC(=O)[C@@H]32)OCO4)cc(OC)c1OC`?
A549 viability: inactive; Nrf2 block: inconclusive

Results for CC1=CC2OC3CC4OC(=O)C=CC=CC(=O)OCCC(C)C(O)C(=O)OCC2(CC1)C4(C)C31CO1 (stereo unspecified) ?
Nrf2 ARE act: inactive; Nrf2 block: 0.0046µM; mIDH1 inhibitor: inactive

What do the screens show for `CC(=O)O[C@H]1C[C@@H]2OC3C=C(C)CCC3(C)[C@@]1(C)[C@@]21CO1` (stereo partly specified)?
Nrf2 ARE act: inactive; Nrf2 block: 6.5µM; mIDH1 inhibitor: inactive

Results for COC(=O)C1=C(C)NC(C)=C(C(=O)OC)C1c1ccccc1[N+](=O)[O-] ?
A549 viability: inactive; Nrf2 ARE act: inactive; ELG1 repair inh: 10µM; Nrf2 block: inactive; mIDH1 inhibitor: inactive

What do the screens show for `O=C(COc1ccccc1)N1CCN(CCN2C(=O)c3cccc4cccc(c34)C2=O)CC1`?
A549 viability: inactive; Nrf2 ARE act: inactive; ELG1 repair inh: inactive; Nrf2 block: inconclusive; mIDH1 inhibitor: inactive

What do the screens show for `CCOc1cc(/C=N/NC(=O)c2cccs2)ccc1OC(=O)N1CCOCC1`?
A549 viability: inactive; Nrf2 ARE act: inactive; ELG1 repair inh: inconclusive; Nrf2 block: inconclusive; mIDH1 inhibitor: inactive

How did CC1(C)c2[nH]c3ccccc3c2C[C@H]2C(=O)N(Cc3ccccc3F)C(=O)N21 do in these assays?
A549 viability: inconclusive; Nrf2 ARE act: inactive; Nrf2 block: 23µM

How did O=c1c2ccccc2nc(/C=C/c2ccccc2O)n1-c1ccccc1O do in these assays?
ELG1 repair inh: 23µM

What do the screens show for `Cc1sc2ncnc(SCC(=O)Nc3ccc(S(=O)(=O)N4CCOCC4)cc3)c2c1C`?
A549 viability: inactive; Nrf2 ARE act: inactive; ELG1 repair inh: inconclusive; Nrf2 block: inconclusive; mIDH1 inhibitor: inactive

Results for CN(c1ccc(OCC(=O)N2CCN(C/C=C/c3ccccc3)CC2)cc1)S(=O)(=O)c1cccs1 ?
A549 viability: inactive; Nrf2 ARE act: inactive; ELG1 repair inh: 13µM; Nrf2 block: inconclusive; mIDH1 inhibitor: inactive

What do the screens show for `O=C(NCc1ccc(Cl)cc1)C1CCCN(C(=O)c2cnn(-c3ccc(F)cc3)c2-n2cccc2)C1` (stereo unspecified)?
A549 viability: inactive; Nrf2 ARE act: inactive; Nrf2 block: inconclusive; mIDH1 inhibitor: inactive

What do the screens show for `COc1ccc(CCNc2nccn(-c3ccc(C)c(C)c3)c2=O)cc1OC`?
A549 viability: inactive; Nrf2 ARE act: inactive; Nrf2 block: inconclusive; mIDH1 inhibitor: inactive

Results for O=C1c2cccc3cccc(c23)C(=O)N1CCN1CCN(C(=S)Nc2ccccc2)CC1 ?
A549 viability: inactive; Nrf2 ARE act: inactive; ELG1 repair inh: 16µM; Nrf2 block: inconclusive; mIDH1 inhibitor: inactive

How did COc1ccc(CCNc2nc3c(c(=O)n(C)c(=O)n3C)n2Cc2ccc(F)cc2)cc1OC do in these assays?
A549 viability: inactive; Nrf2 ARE act: inactive; Nrf2 block: 16µM; mIDH1 inhibitor: inactive

What do the screens show for `CC(O)C1C=CC=CC(=O)OC2CC3OC4C5OC5(C)C(O)CC4(COC(=O)C(O)C(C)CCO1)C2(C)C31CO1` (stereo unspecified)?
Nrf2 ARE act: inactive; Nrf2 block: 0.26µM; mIDH1 inhibitor: inactive

How did Cc1ccc(-n2ncc(C(=O)N3CCN(c4ccc(Cl)cc4)CC3)c2C2CCN(C(=O)OC(C)(C)C)CC2)c(C)c1 do in these assays?
A549 viability: inactive; Nrf2 ARE act: inactive; Nrf2 block: 15µM; mIDH1 inhibitor: inactive

How did CC1(C)C(C(=O)N2CCN(c3ccc(Cl)cc3)CC2)C1(C)C do in these assays?
A549 viability: inactive; Nrf2 ARE act: inactive; ELG1 repair inh: inconclusive; Nrf2 block: inactive; mIDH1 inhibitor: inactive

What do the screens show for `CC(C)c1oc(=O)cc2c1[C@@H](O)[C@H]1OC(=O)[C@@]3(C)C[C@@H](O)[C@@H](O)[C@@]2(C)C13` (stereo partly specified)?
A549 viability: inconclusive; Nrf2 ARE act: inactive; ELG1 repair inh: inconclusive; Nrf2 block: 18µM; mIDH1 inhibitor: inactive

Results for CCN(CC)c1ccc(NC(=O)c2cccc(C)c2)cc1S(=O)(=O)Nc1ccccc1OC ?
A549 viability: inactive; Nrf2 ARE act: inactive[9.22 µM]; ELG1 repair inh: inconclusive; Nrf2 block: inconclusive; mIDH1 inhibitor: inactive

How did COC(=O)c1ccc(CSc2nc3c(cnn3-c3ccc(C)cc3)c(=O)[nH]2)o1 do in these assays?
A549 viability: inactive; Nrf2 ARE act: inactive; ELG1 repair inh: inactive; Nrf2 block: 23µM; mIDH1 inhibitor: inactive

How did Cc1ccccc1-n1c(/C=C/c2c(C)[nH]c3ccccc23)nc2ccccc2c1=O do in these assays?
A549 viability: inconclusive; Nrf2 ARE act: inactive; Nrf2 block: 21µM; mIDH1 inhibitor: inactive

Results for CCn1c(C)[n+](CC(O)COCC2CC=CCC2)c2ccccc21 (stereo unspecified) ?
A549 viability: inactive[1.84 µM]; Nrf2 ARE act: inactive; ELG1 repair inh: inconclusive; Nrf2 block: inactive; mIDH1 inhibitor: inactive

How did CC(C)NC(=O)C(C)N1CCN(S(=O)(=O)c2ccc3ccccc3c2)CC1 (stereo unspecified) do in these assays?
A549 viability: inactive; Nrf2 ARE act: inactive; ELG1 repair inh: inconclusive; Nrf2 block: inactive; mIDH1 inhibitor: inactive

What do the screens show for `Cc1ccccc1[N+](=O)[O-]`?
A549 viability: inactive; Nrf2 ARE act: inactive; ELG1 repair inh: inactive; Nrf2 block: inactive; mIDH1 inhibitor: inactive

Results for COCCCn1c(-c2ccc(OC)cc2)cc(C(=O)NC2CCCCCCC2)c1C ?
A549 viability: inactive; Nrf2 ARE act: inactive; ELG1 repair inh: 23µM; Nrf2 block: inconclusive; mIDH1 inhibitor: inactive

What do the screens show for `CCCOc1ccc(C(=O)Nc2ccc(-c3cc4ccccc4oc3=O)c(C)c2)cc1`?
A549 viability: inactive; Nrf2 ARE act: inactive; Nrf2 block: 5.8µM; mIDH1 inhibitor: inactive

From PubChem BioAssay
